An excerpt weighted towards active compounds, which were near 21% of everything screened.
Shiga inhibitor = inhibitors of Shiga toxin in Vero cells | AID 2315 | Vero cells, Shiga toxin protein synthesis inhibition reporter | inhibition, % at 38.7 µM | 290,000 compounds, 9.2% hits; in the data active = inhibition mostly above about 28%, no sharp cut-off; inactive = mostly below about 43%; note: 0% is about no effect
Pf growth 48h = P. falciparum growth inhibition at 48 hours (one generation). P. falciparum luciferase growth in erythrocytes, 48 h. Potency, µM (series often up to 28.7 µM), without a hit: at the highest dose activity change, negative = inhibition, usual class: inhibitors. 310,000 compounds, 5.9% hits; note: potency is the fitted concentration of half-maximal effect; % is set by controls: 0 for no effect and ±100 for the full control effect
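Erythrocytes infected with P. falciparum carrying an integrated firefly luciferase reporter (2% hematocrit, 0.1% parasitemia final) were exposed to compounds in RPMI 1640 with 0.5% Albumax at 37 C, 5% CO2. Growth inhibition was scored as reduced luminescence.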
NS1 function inh = influenza NS1 inhibition; Potency, µM (top dose mostly 46.1 µM), without a hit: at the highest dose activity, positive = more growth; 270,000 compounds, 0.4% hits; calls by dose curve; note: potency is the fitted concentration of half-maximal effect; actives are rising curves; nearly all actives have a fitted effect of over 50% in size
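A cell-based growth assay was used: compounds that relieve NS1-induced slow growth of budding yeast raise OD600. Assay medium was yeast nitrogen base with ammonium sulphate and -URA supplement, pH 6.0, with 2% galactose.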
Cycloheximide cs = affects cycloheximide protein synthesis inhibition readout, counter-screen; AID 2314; cell reporter, cycloheximide protein synthesis inhibition counterscreen; max response, %; 300,000 compounds, 12% hits; in the data active = max response mostly above about 13%, no sharp cut-off; inactive = mostly below about 14%; note: read at 38.3 µM for the half of the compounds with a filed dose; 0% is about no effect
Pf growth 96h = P. falciparum growth inhibition at 96 hours; 320,000 compounds, 6.9% hits; P. falciparum luciferase reporter growth, 96 h; Potency, µM (doses to about 28.7 µM), without a hit: at the top dose activity change, negative = inhibition, hits mostly inhibitors; AID 504834; note: potency is the fitted concentration of half-maximal effect; % is set by controls: 0 for no effect and ±100 for the full control effect
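Cell-based qHTS: luciferase-tagged P. falciparum in erythrocytes (2% hematocrit, 0.05% parasitemia final) incubated with compounds for 96 hours, 37 C, 5% CO2; luciferase detection reagent then added and luminescence measured.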
SARS PLP yeast = inhibitors of SARS-CoV papain-like protease in yeast. S. cerevisiae expressing SARS-CoV PLpro, growth rescue. Potency, µM (highest dose often 32.9 µM), for the others: at the highest dose activity, positive = growth rescue, usual class: activators. 330,000 compounds, 0.19% hits; calls by dose curve; note: potency is the fitted concentration of half-maximal effect; 0% is about no effect; nearly all actives have a fitted effect of over 55% in size
The depositor's hits bear a star; i = inactive; ? = inconclusive; / = no result given; [ ] = another dose, or the depositor's remark. Unless noted, calls come from the whole dose curve; as a rule, active = well fitted inhibition curve with a large enough effect; inconclusive = small, poorly fitted or top-dose-only effect, or another doubt; inactive = no such curve, though single readings can be large or run the other way.

SMILES	Shiga inhibitor	Pf growth 48h	NS1 function inh	Cycloheximide cs	Pf growth 96h	SARS PLP yeast
COc1ccc(-c2cc(CNC(=O)CCl)on2)cc1	19	2.9µM*	9%	11	1.5µM*	7%
CCOC(=O)C1(CCOc2ccccc2)CCN(C(=O)c2ccc(-n3cccn3)cc2)CC1	16	?	-11%	5	10µM*	-2%
COc1ccc(/C=C/C(=O)Nc2ccccc2C(=O)O)cc1	-4	120%	/	-3	i	-2%
CN(c1ccccc1)S(=O)(=O)c1cccc(NC(=O)CSc2nccc(=O)[nH]2)c1	/	/	/	/	/	-4%
Oc1ccc(Br)cc1/C=N/n1c(C2CCCCC2)n[nH]c1=S	-12	?	7%	1	-8%	-13%
COc1ccccc1CNn1c(-c2cccc(C)c2)nc2ccccc2c1=O	19	/	-11%	6	12µM*	-8%
Cc1ccc(C(=O)NCCc2ccccc2)cc1S(=O)(=O)N1CCOCC1	/	14%	/	/	?	1%
CC(=O)c1cccc(NS(=O)(=O)c2ccc(N/C=C\C(=O)c3ccc(F)cc3)cc2)c1	122*	?	5%	37*	?	?
CC1CCc2c(sc(NC(=O)Cn3nc(C(=O)O)c4ccccc4c3=O)c2C#N)C1 (stereo not drawn)	11	0%	1%	6	-13%	-2%
COc1cc(NC(=O)c2cc(-c3ccco3)on2)c(OC)cc1Cl	12	7%	-14%	5	25%	-2%
CCOC(=O)Cn1c(=NC(=O)c2ccc([N+](=O)[O-])s2)sc2ccccc21	-10	9.3µM*	-34%	-1	3.7µM*	-57%
O=C(Cc1ccc(-n2cccc2)cc1)N1CCc2ccccc21	47	/	5%	20*	?	1%
O=C(Nc1cccc(S(=O)(=O)N2CCCCC2)c1)c1ccc(S(=O)(=O)C(F)F)cc1	2	?	/	1	?	0%
COC(=O)c1c(C)[nH]c(C(=O)/C=C/c2ccc(C)cc2)c1C	25	?	2%	1	191%	-1%
COc1ccccc1CN1CCN(Cc2nc(Cc3ccccc3)no2)CC1	-7	?	-1%	0	12µM*	1%
CCOCCCNC(=S)Nc1cc(C)cc(C)c1	-13	14%	5%	7	70%	-6%
CCOc1ccc(NC(=O)CN(C)C(=O)C2COc3ccccc3O2)cc1OCC (stereo not drawn)	/	/	/	/	/	-3%
O=C(NN=Cc1ccc(O)cc1)c1ccccc1NS(=O)(=O)c1cccs1	/	/	/	/	/	13%
O=C(COC(=O)c1ccc2ccccc2c1O)NCC(F)(F)F	69*	24%	7%	22*	18%	-2%
CC(C)Oc1ccc(CCC(=O)N/N=C/c2ccc3c(c2)OCO3)cc1	-3	/	-3%	-2	0%	0%
Cc1cccc(NC(=O)c2cnc3sccn3c2=O)c1C	66*	99%	7%	24*	-18%	-3%
Cc1ccc2cc(C3CC(c4cccs4)=NN3S(C)(=O)=O)c(Cl)nc2c1 (stereo not drawn)	14	?	5%	-3	?	1%
COc1cc(NS(=O)(=O)c2ccc(NC(=O)COc3ccc(C)cc3C)cc2)nc(OC)n1	-17	7%	26%	7	0%	-2%
CC1CC(=O)c2cn3c(nc2C1)nc1ccccc13 (stereo not drawn)	-13	/	-5%	8	?	0%
O=C(NC(=O)c1ccccc1O)c1ccc(C(F)(F)F)cc1	82	?	6%	14	2.3µM*	-4%
SMILES	Shiga inhibitor	Pf growth 48h	NS1 function inh	Cycloheximide cs	Pf growth 96h	SARS PLP yeast
Fc1ccccc1/C=N/N1CCN(Cc2ccccc2Cl)CC1	/	22%	-8%	19*	1%	5%
COc1ccc2cc(CCNC(=O)c3cccc([N+](=O)[O-])c3)c(=O)[nH]c2c1	23	5.2µM*	/	11	?	-1%
CCN(CC)S(=O)(=O)c1cc(NC(=O)C2CC(=O)N(Cc3ccccc3)C2)ccc1Cl (stereo not drawn)	/	10µM*	/	/	?	0%
CN(C)CCCN(C(=O)c1cccs1)c1nc2cc3c(cc2s1)OCO3	40	53%	/	17*	?	-3%
CC(C)C[C@H](NC(=O)[C@@H]1Cc2c([nH]c3ccccc23)C2c3ccccc3C(=O)N21)C(=O)NCC1CCCO1 (stereo partly drawn)	-7	?	-9%	-3	9.3µM*	5%
Cc1cccc(NC(=O)CSc2nnc(CSc3nc(C)cc(C)n3)n2Cc2ccco2)c1	-6	?	-2%	-7	15µM*	4%

Source: PubChem (National Center for Advancing Translational Sciences (NCATS))
